Assay outcomes: PubChem BioAssay, National Center for Advancing Translational Sciences (NCATS)
Only some compounds are listed: those with a hit (about 11% of all), similar ones and a draw of the others.
NPR1 antag = Natriuretic polypeptide receptor (hNpr1) antagonism - Primary qHTS. Potency, µM (titrated, usually from 46.3 µM), inactives show top-dose activity change, negative = inhibition, most hits filed as inhibitors. AID 1347048, 2019. Atrial natriuretic peptide receptor 1 (Homo sapiens), P16066. actives 1.6% (n = 76,000). HEK293 hNpr1 GloSensor cGMP, ANP-stimulated luminescence; also: % is scaled to controls: 0 for no effect and ±100 for the full control effect; nearly all actives have a fitted effect of over 60% in size
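HEK293 cells stably expressing human Npr1 and cGMP GloSensor pGS-40F, loaded 2 h with 2% GloSensor reagent, given compound 30 min at room temperature. Luminescence read before and 20 min after 0.1 nM hNppA.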
HEK cytotox = Cytotoxic Profiling in HEK 293 Cell Line of Diverse Libraries Using Quantitative High-Throughput Screening | HEK 293 viability, ATP luminescence (CellTiter-Glo), 48-72 h | Potency, µM (top dose mostly 115 µM), for inactives: top-dose activity change, negative = cytotoxicity, actives largely listed as inhibitors | actives 6.6% (n = 94,000); active = well fitted curve in the direction sought with a large enough effect; inconclusive = small, poorly fitted or top-dose-only effect, or another doubt; inactive = no such curve, though single readings can be large; an effect the other way counts as inactive or inconclusive; also: % is scaled to controls: 0 for no effect and ±100 for the full control effect; nearly all actives have a fitted effect of over 60% in size
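CellTiter-Glo luminescence (cellular ATP) was read after 48 or 72 hr of compound exposure at 37 degree Celsius. Cells were HEK 293 plated at 250 cells/well.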
Luciferase inh = Firefly luciferase inhibition profiling of diverse chemical library using quantitative high-throughput screening. purified P. pyralis luciferase, luminescence, biochemical. Potency, µM (titrated, usually from 115 µM), actives largely listed as inhibitors. actives 2.5% (n = 76,000); active = well fitted curve in the direction sought with a large enough effect; inconclusive = small, poorly fitted or top-dose-only effect, or another doubt; inactive = no such curve, though single readings can be large; an effect the other way counts as inactive or inconclusive; also: % is scaled to controls: 0 for no effect and ±100 for the full control effect; nearly all actives have a fitted effect of over 65% in size
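Luminescence read by CCD imager after adding enzyme (10nM final) to wells holding compound, titrated in qHTS. Substrates 10uM each D-luciferin and ATP; buffer 50mM Tris acetate pH 7.5, 10mM Mg acetate, Tween-20, BSA.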
NIH3T3 tox = Cytotoxic Profiling in NIH 3T3 Cell Line of Diverse Libraries Using Quantitative High-Throughput Screening; NIH 3T3 viability, CellTiter-Glo ATP luminescence, 48-72 h; Potency, µM (series often up to 96.7 µM), without a hit: top-dose activity change, negative = cytotoxicity, most hits filed as inhibitors; actives 4.3% (n = 94,000); AID 1345082, 2018; active = well fitted curve in the direction sought with a large enough effect; inconclusive = small, poorly fitted or top-dose-only effect, or another doubt; inactive = no such curve, though single readings can be large; an effect the other way counts as inactive or inconclusive; also: % is scaled to controls: 0 for no effect and ±100 for the full control effect; nearly all actives have a fitted effect of over 55% in size
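Viability of NIH 3T3 cells after 48 or 72 hr compound treatment at 37 °C was assessed by CellTiter-Glo, with luminescence imaged following a 10 min room-temperature step.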
Npr1 antag conf = Natriuretic polypeptide receptor (hNpr1) antagonism - Confirmation. shares compounds with NPR1 antag. HEK293 hNpr1 cGMP GloSensor luminescence, ANP-stimulated. Potency, µM (top dose mostly 57.6 µM), inactives show at the top dose activity change, negative = inhibition, hits mostly inhibitors. actives 76% (n = 1,400); also: nearly all actives have a fitted effect of over 70% in size
Npr2 selectivity = Natriuretic polypeptide receptor (hNpr2) antagonism - Subtype selectivity assay. shares compounds with NPR1 antag. HEK293 hNpr2 GloSensor cGMP luminescence, CNP-stimulated. Potency, µM (doses to about 57.6 µM), for the others: top-dose activity change, negative = inhibition, usual class: inhibitors. actives 67% (n = 1,400); also: nearly all actives have a fitted effect of over 70% in size
Target sequence (P20594 whole entry, looked up): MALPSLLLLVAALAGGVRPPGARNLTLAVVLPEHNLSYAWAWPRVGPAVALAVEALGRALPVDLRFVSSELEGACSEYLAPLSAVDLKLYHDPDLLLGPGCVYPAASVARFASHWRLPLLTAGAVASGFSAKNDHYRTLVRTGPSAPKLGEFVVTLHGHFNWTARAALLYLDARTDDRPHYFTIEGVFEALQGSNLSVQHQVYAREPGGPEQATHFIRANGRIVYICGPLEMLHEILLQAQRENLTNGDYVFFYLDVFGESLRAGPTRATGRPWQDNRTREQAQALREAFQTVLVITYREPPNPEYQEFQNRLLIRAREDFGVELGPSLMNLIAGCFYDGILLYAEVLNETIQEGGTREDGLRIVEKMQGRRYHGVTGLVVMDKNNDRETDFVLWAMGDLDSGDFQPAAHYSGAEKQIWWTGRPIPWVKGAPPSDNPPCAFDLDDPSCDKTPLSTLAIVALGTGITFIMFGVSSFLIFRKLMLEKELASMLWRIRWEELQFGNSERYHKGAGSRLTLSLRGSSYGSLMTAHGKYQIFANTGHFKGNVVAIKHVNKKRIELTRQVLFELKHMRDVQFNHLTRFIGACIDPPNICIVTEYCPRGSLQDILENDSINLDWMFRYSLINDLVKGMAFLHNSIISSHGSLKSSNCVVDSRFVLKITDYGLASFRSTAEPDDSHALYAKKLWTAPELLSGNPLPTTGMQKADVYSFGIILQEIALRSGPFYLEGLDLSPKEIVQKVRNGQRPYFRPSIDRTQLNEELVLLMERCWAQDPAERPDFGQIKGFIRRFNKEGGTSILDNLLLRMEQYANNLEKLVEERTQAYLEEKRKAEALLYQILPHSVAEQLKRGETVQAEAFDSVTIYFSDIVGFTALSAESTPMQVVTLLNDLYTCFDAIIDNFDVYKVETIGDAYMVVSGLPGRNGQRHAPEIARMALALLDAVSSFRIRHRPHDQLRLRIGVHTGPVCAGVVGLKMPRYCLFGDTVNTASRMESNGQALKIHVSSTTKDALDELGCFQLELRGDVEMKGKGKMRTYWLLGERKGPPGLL
FLuc counter = Natriuretic polypeptide receptor (hNpr1) antagonism - Confirmation firefly luciferase (FLuc) inhibition counterscreen | shares compounds with NPR1 antag | purified FLuc enzyme, luminescence, Km substrate | Potency, µM (series often up to 57.6 µM), inactives show at the highest dose activity change, negative = inhibition, hits mostly inhibitors | actives 0.7% (n = 1,400); active = well fitted curve in the direction sought with a large enough effect; inconclusive = small, poorly fitted or top-dose-only effect, or another doubt; inactive = no such curve, though single readings can be large; an effect the other way counts as inactive or inconclusive; also: 0% is about no effect
GloSensor ctrl = Natriuretic polypeptide receptor (hNpr1) antagonism - Counterscreen GloSensor control cell line. actives 69% (n = 1,400). HEK293 GloSensor cGMP, SNP-stimulated, luminescence. shares compounds with NPR1 antag. Potency, µM (series often up to 57.6 µM), inactives show at the top dose activity change, negative = inhibition, hits mostly inhibitors; also: % is scaled to controls: 0 for no effect and ±100 for the full control effect; nearly all actives have a fitted effect of over 70% in size
The depositor's hits bear a star; i = inactive; ? = inconclusive; . = not tested or not shown; [ ] = another dose, or the depositor's remark. Unless noted, calls follow the shape of the full dose curve. Potency is read from the fitted curve at half-maximal effect.

SMILES | NPR1 antag | HEK cytotox | Luciferase inh | NIH3T3 tox | Npr1 antag conf | Npr2 selectivity | FLuc counter | GloSensor ctrl
Cc1cnc(C2CC2)n1CCNC(=O)CC1CCCC1 | . | -0.9% | . | -19.7% | . | . | . | .
O=C(C1CCCN1Cc1ccc(-c2cncnc2)cc1)N1CCC(c2ccccc2)CC1 (centres undefined) | . | ? | . | -22.2% | . | . | . | .
O=C1CC(c2ccccc2)N(C(=O)CNC(=O)c2cc3ccccc3[nH]2)CCCCCN1 (centres undefined) | -11.8% | -24.2% | i | -13.5% | . | . | . | .
COC(=O)[C@@H]1Cc2ncn(Cc3ccc(Cl)cc3)c2CN1C(=O)c1ccc(C(F)(F)F)cc1 | -25.4% | ? | i | ? | ? | -8.1% | 0.1% | ?
O=C(N1CCC(c2ccccc2)CC1)C1(c2ccc(Cl)cc2)CCOCC1 | . | ? | . | ? | ? | ? | 3.5% | -19.0%
Cc1ccc2c(c1)nc1n2[C@@H](CNCc2ccccc2)COC1 | ? | ? | i | 112µM* | 35.3µM* | ? | -1.8%[86.2 µM] | ?
CCOC(=O)C1CCN(C(=O)CC(c2ccc(Cl)cc2)c2cn(C)c3ccccc23)CC1 (centres undefined) | -16.0% | ? | i | ? | . | . | . | .
Cc1cccc(C(=O)Nc2ccc(-c3nnc4n3CCCC4)cc2)c1 | 4.9% | ? | i | -14.2% | . | . | . | .
CC(C)NC(=O)N1CCNc2cnc(Nc3cccc(C(F)(F)F)c3)nc2C1 | 12.6µM* | 35.5µM* | i | 39.8µM* | 17.7µM* | 22.2µM* | -1.0%[86.2 µM] | 15.7µM*
Cc1ccc(Cl)cc1NC(=O)c1cnc(-c2ccccc2)nc1-c1ccncc1 | ? | -31.1% | i | ? | ? | ? | 39.1% | -23.8%
COc1ccc(-c2c(C(=O)NCc3cccs3)nc3sccn23)cc1 | . | -20.5% | . | -37.2% | . | . | . | .
COc1ccc(CN2Cc3[nH]cnc3C[C@H]2C(=O)NCc2ccccc2)c2ccccc12 | ? | 89.1µM* | i | ? | ? | ? | 0.0%[86.2 µM] | -23.3%[86.2 µM]
CCOc1ccc(C(=O)N2CCCN(c3cc(-c4ccc(Cl)cc4)[nH]n3)CC2)cc1OCC | 11.2µM* | ? | i | ? | 15.3µM* | 17.2µM* | 5.4% | 15.3µM*
Cc1ccc(-c2cc(C(=O)NCc3ccc(F)cc3)nn3cnnc23)cc1 | . | 1.3% | . | -16.4% | . | . | . | .
O[C@H]1CC[C@@H](Cc2cc(-c3ccc(F)cc3)on2)O[C@@H]1CNC1CCOCC1 | -29.8%[70.6 µM] | i | ? | 0.0%[174 µM] | . | . | . | .
CC(=O)Nc1ccc(C(=O)N2CCCN(c3cc(-c4ccc(Cl)cc4)[nH]n3)CC2)cc1 | -29.0% | ? | i | -24.4% | . | . | . | .
O=C(c1ccccc1)N1CCN(c2cc(-c3ccc(Cl)cc3)[nH]n2)CC1 | ? | ? | i | ? | ? | ? | -0.1% | ?
